The experiment is described as follows: NCI Yeast Anticancer Drug Screen. Data for the mgt1 strain (AID 153). Particulars: S. cerevisiae mgt1 mutant growth inhibition, stronger effect = higher value. On the procedure: Growth inhibition of yeast strains with defined genetic alterations is measured as a screen for potential anti-cancer activity. Selected strains with alterations in DNA damage repair or cell cycle control were exposed to compounds and growth inhibition was measured relative to vehicle treated controls. The strain used in this assay is mgt1

The source of these data is PubChem BioAssay (NCI).

Each structure is given as a SMILES string. The panel holds about 79,000 compounds, 15% with a hit somewhere; the sample as a whole holds those more often. The source made the active and inactive calls. Rule as the data show it: active = growth inhibition above about 70%; inactive = the rest.

Turning to `Cc1cccc(C)c1NC(=O)C(C#N)C1=C(Cl)C(=O)c2ccccc2C1=O` (stereo not given), the growth inhibition was -4% (inactive) (at 1.2 µM); 78% (active) (at 3.7 µM); 98% (active) (at 11.0 µM); 98% (active) (at 33.0 µM); 98% (active) (at 100.0 µM).

As to `NC(N)=NS(=O)(=O)c1ccc(Nc2c3ccccc3nc3c(C(=O)NC(CO)(CO)CO)cccc23)cc1`, the growth inhibition was 2% (inactive) (at 1.2 µM); -1% (inactive) (at 3.7 µM); -2% (inactive) (at 11.0 µM); 1% (inactive) (at 33.0 µM); 4% (inactive) (at 100.0 µM).

Turning to `COC(=O)C1CCCCC1C(=O)Nc1ccccc1` (stereo not given), the growth inhibition (at 1.2 µM) was 0% (inactive); the growth inhibition (at 3.7 µM) was -1% (inactive); the growth inhibition (at 11.0 µM) was 1% (inactive); the growth inhibition (at 33.0 µM) was -1% (inactive); the growth inhibition (at 100.0 µM) was -32% (inactive).

As for `O=C1C=CC(=Nc2cccc3c2-c2ccccc2C3=O)O1`, the growth inhibition is, setting by setting: (at 1.2 µM) 1% (inactive); (at 3.7 µM) 17% (inactive); (at 11.0 µM) 71% (active); (at 33.0 µM) 99% (active); (at 100.0 µM) 99% (active).

Regarding `Nc1ccc(N=Nc2ccc(-c3ccc(O)cc3)cc2)c2ccc(S(=O)(=O)O)cc12`, the growth inhibition runs as follows: (at 1.2 µM) 1% (inactive); (at 3.7 µM) 0% (inactive); (at 11.0 µM) 3% (inactive); (at 33.0 µM) 6% (inactive); (at 100.0 µM) 12% (inactive).

On to `O=C1/C(=C/c2ccc(Cl)c(Cl)c2)CNC/C1=C\c1ccc(Cl)c(Cl)c1`, for which the growth inhibition by setting is: (at 1.2 µM) 5% (inactive); (at 3.7 µM) 13% (inactive); (at 11.0 µM) 35% (inactive); (at 33.0 µM) 69% (inactive); (at 100.0 µM) 94% (active).

As for `O=C(CCCN1CCC(Nc2ccc(F)cc2)(c2nnnn2C2CCCCC2)CC1)c1ccc(F)cc1`, the growth inhibition was -2% (inactive) (at 1.2 µM); -3% (inactive) (at 3.7 µM); -6% (inactive) (at 11.0 µM); 2% (inactive) (at 33.0 µM); 98% (active) (at 100.0 µM).

As for `O=C1CC(C(O)(C(F)(F)F)C(F)(F)Cl)CCC1C(O)(C(F)(F)F)C(F)(F)Cl` (stereo not given), the growth inhibition (at 1.2 µM) is 60% (inactive); the growth inhibition (at 3.7 µM) was 65% (inactive); the growth inhibition (at 11.0 µM) was 87% (active); the growth inhibition (at 33.0 µM) is 94% (active); the growth inhibition (at 100.0 µM) was 97% (active).
